Compound activity from PubChem BioAssay.
Only some compounds are listed: those with a hit (about 3% of all), similar ones and a draw of the others.
KDM5B inhibitor – KDM5B demethylase inhibition. Q9UGL1. actives 2.6% (n = 220,000). Potency, µM (titrated, usually from 57.7 µM), actives largely listed as inhibitors. KDM5B demethylase, FDH-coupled NADH fluorescence (FDH is formaldehyde dehydrogenase); note: nearly all actives have a fitted effect of over 70% in size
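qHTS format, multiple compound concentrations. Buffer 50 mM HEPES pH 7.5/0.01% Tween-20; 200 nM KDM5BΔAP final; 10 min compound preincubation; substrate-mix levels 12.5 µM peptide, 25 µM α-KG, 0.25 mM NAD⁺; 30 min RT; ΔRFU.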
SNCA expr inhib – inhibitors of alpha-synuclein (SNCA) gene expression; HEK-293 SNCA-luciferase knock-in, luminescence, 24 h; Potency, µM (top dose mostly 57.2 µM), hits mostly inhibitors; actives 0.17% (n = 140,000); note: nearly all actives have a fitted effect of over 45% in size
IP6K1 inhibitor – IP6K1 kinase inhibition; Q92551; IP6K1 kinase, ADP-Glo luminescence, 2 h; active compounds read low; activity change, % (series mostly up to about 58 µM); actives 0.81% (n = 140,000); AID 1645851; in the data active = activity change below about -25%
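ADP-Glo luminescence measures ADP made by human IP6K1 during a 2 h RT reaction with ATP/IP6 (mix at 1.3 mM/130 uM); top library doses 57.5 and 19.1 uM final.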
SNCA viab count – cell viability loss counter-screen. HEK-293-SNCA-luc viability, GF-AFC fluorescence, 24 h. Potency, µM (highest dose often 57.1 µM), actives largely listed as cytotoxic. actives 0.12% (n = 150,000). AID 1671193; note: nearly all actives have a fitted effect of over 30% in size
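HEK-293-SNCA-luc cells (1500/well) plated 24 h, then exposed 24 h to a dilution series; GF-AFC added 30 min at 37C, fluorescence 405/540 nm; normalised to medium-only and DMSO wells, Hill fit.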
Hits are given with their value; n = inactive; u = inconclusive; x = not tested or not shown; [ ] = dose if it differs, or a comment. Unless noted, calls come from the whole dose curve; as a rule, active = well fitted curve in the direction sought with a large enough effect; inconclusive = small, poorly fitted or top-dose-only effect, or another doubt; inactive = no such curve, though single readings can be large; an effect the other way counts as inactive or inconclusive.

SMILES	KDM5B inhibitor	SNCA expr inhib	IP6K1 inhibitor	SNCA viab count
COc1ccccc1-c1cc(C(=O)N2CCCC2)nc2c1cnn2C	79.4µM	n	n	n
COc1nccnc1NC1CCNCC1	15.8µM	n	n	n
COc1ccc(Cl)cc1-c1ncc2c(n1)OCCN(c1ccccc1)C2=O	28µM	n	n	n
CCCCNC(=O)c1ccc2c(c1)n(Cc1cccc(OC)c1)c(=O)c1ccnn12	35.5µM	n	n	n
COc1ccc(-c2cn(C)c(=O)n3cc(COc4ccnn4C)nc23)cc1	u	n	n	n
COc1ccc(C(=O)N2CCN(C(=O)c3cn(C)c4ccccc34)CC2)cc1OC	n	x	x	x
CN(C)CCNC(=O)c1nc2nc(-c3ccccc3)c(-c3ccncc3)cc2n1C	22µM	n	n	n
CCCn1c(-n2nc(C)cc2C)nc2c1c(=O)n(Cc1cccc(Cl)c1)c(=O)n2C	n	x	x	x
CC(C)(C)c1[nH]nc2c1[C@@H](c1ccccc1C(F)(F)F)C(C#N)=C(N)O2	n	x	x	x
COCCNC(=O)c1nc2c(o1)CCN(Cc1cccc(F)c1F)CC2	u	n	n	n
CCc1ccccc1NC(=O)Cn1ccn2nc3c(c2c1=O)CCCC3	35.5µM	n	n	n
COc1ccc(-c2nccn3cc(C(=O)NCc4nc5ccccc5n4C)nc23)cc1	7.94µM	n	n	n
CC(C)CCNC(=O)Cn1ccn2nc3c(c2c1=O)CCCC3	20µM	u	n	n
C[S+](=O)([O-])N1CCC(Cn2ccc3c(N4CCOCC4)nc(-c4cccc5[nH]ncc45)cc32)CC1	13µM	n	n	n
O=C(NCCc1ccc(Cl)cc1)c1nc(-c2ccccc2)c2ccccn12	28µM	n	n	n
C1=C/COCc2cc(ccc2OCCN2CCCC2)Nc2nccc(n2)-c2cccc(c2)COC/1	x	x	n	9.47µM
COc1ccccc1-n1nc(-c2c(C)nc3scc(CC(=O)NCCC(C)C)n3c2=O)cc1C	28µM	n	n	n
CC(C)n1ncc2cc(NC(=O)C3CCN(S(=O)(=O)c4ccccc4)CC3)cnc21	n	x	x	x
COc1ccc(N2C(=O)CSC23CCN(C(=O)Nc2ccc([N+](=O)[O-])cc2)CC3)cc1	n	n	n	n
Cc1cccc(-c2noc([C@@H]3Cc4nc[nH]c4CN3Cc3ccc(C(=O)O)cc3)n2)c1	32µM	u	n	n
CCc1ccc(C(=O)N2CCCC(c3noc(-c4cc5c(=O)[nH]c(C)cn5n4)n3)C2)cc1 (stereo not given)	25.1µM	n	n	n
Cc1cccc(Nc2ncncc2-c2nc(-c3ccccc3)no2)c1C	28.2µM	n	n	n
Cc1ccc(C(=O)NC2CCN(c3nccc(Nc4ccccc4F)n3)CC2)cc1	x	n	n	n[12.5 µM]
O=C(c1nc(-c2ccsc2)c2ccccn12)N1CCOCC1	35µM	n	n	n
COc1ccc(NC(=O)N2CCC(C)(c3noc(C)n3)CC2)cc1OC	x	n	n	n
SMILES	KDM5B inhibitor	SNCA expr inhib	IP6K1 inhibitor	SNCA viab count
CCc1ccc(CN2CCC(CNC(=O)c3ccc(C)nc3)C2)nc1 (stereo not given)	16µM	n	n	n
COCc1cc(=O)n(CC(=O)Nc2ccc(Br)cc2)c(N2CCOCC2)n1	n	n	n	n
Cc1ncoc1C(=O)NCC1Cn2cccc2CN1Cc1ccccc1 (stereo not given)	28µM	n	n	n
COc1cc(C(=O)Nc2nc3c(s2)C[C@]2(C)CC[C@@H]4[C@H](OC(=O)[C@H]4C)[C@H]2[C@@H]3C)cc(OC)c1OC	28µM	n	n	n
COc1cccc(NC(=O)c2ccc3c(c2)NC(C)(CCCCN2CCOCC2)CO3)c1 (stereo not given)	u	n	n	n
CNC(=O)[C@@H](Cc1ccccc1)N1CCC[C@H]1C(=O)NCc1cccnc1	n	n	n	n
COCCNc1ncc(-c2ccc(O)c(OC)c2)c2c1OCC2	35.5µM	n	n	n
COc1cccc(-c2ccc(C(=O)N3CCC(NC(=O)c4cccc(Cl)c4)CC3)cc2)c1	x	n	n	n[12.5 µM]
CCCNC(=O)c1coc(COc2ccc3c(c2)C(c2cccc(C)c2)N(C(=O)C2CC2)CC3)n1 (stereo not given)	n	u	n	n
COc1ccc(NC(=O)c2cc(NC(=O)C3CCC3)cc3nc(C)ccc23)cc1	25.1µM	n	n	n
O=C(NCCc1csc(-c2cccnc2)n1)C1NCCc2[nH]cnc21 (stereo not given)	13µM	n	n	n
Cc1ccc(C(=O)N2CCC3(CC2)N=C(c2ccc(Cl)cc2)NO3)cc1	u	n	n	n
Cc1ccc([S+](=O)([O-])N2CC(=O)N(CCc3ccccc3)CC(O)C2)cc1 (stereo not given)	x	x	n	x
COc1ccc(-c2cnc3[nH]cc(CC(=O)NCCc4ccccn4)c3c2)cc1	35µM	n	n	n
O=C(Cc1c[nH]c2ncc(-c3cccnc3)cc12)NC1CCOCC1	n	n	n	n
Cc1noc(C)c1-c1cc2cc(CO)oc2c(-c2ccccc2)n1	u	n	n	n
